uPA surface inh = inhibitors of cell surface uPA generation | cell surface uPA generation assay, qHTS | Potency, µM (highest dose often 38.3 µM), usual class: inhibitors | AID 540303 | actives 0.31% (n = 330,000); active = well fitted inhibition curve with a large enough effect; inconclusive = small, poorly fitted or top-dose-only effect; inactive = no such curve, though single readings can be large or run the other way; tested in mouse RAW 264.7 cells; note: nearly all actives have a fitted effect of over 55% in size
HT1080-NT tox = kills 2HG-producing HT-1080-NT fibrosarcoma cells | HT-1080-NT fibrosarcoma viability, CellTiter-Glo ATP luminescence, 48 h | AID 686970 | Potency, µM (doses to about 46.1 µM), most hits filed as cytotoxic | actives 1.6% (n = 360,000);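 note: NT is the 2HG producing partner of a matched IDH1 knockdown line; nearly all actives have a fitted effect of over 55% in size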
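750 cells/well, RPMI + 5% FBS; 2 h settle, compound pin-transfer, 48 h at 37 degrees C. CellTiter-Glo 10 min RT, luminescence. Normalized to DMSO and media-only wells.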
IL-1B inflam inh = blocks inflammasome-driven IL-1 beta release. THP-1 LPS/ATP IL-1B secretion, AlphaLISA, 16 h; stronger effect = lower value. activity change, % at 57.5 µM. actives 4.7% (n = 360,000); in the data active = activity change below about -50%; inconclusive = mostly about -30% to -49%
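THP-1 cells pretreated 1 hr with compounds (up to 57.5 uM final), then stimulated with LPS (250 ng/mL final) plus ATP (1.25 mM final); secreted IL-1B measured by AlphaLISA after 16 hr, decreased signal indicating inhibition.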
HT1080 IDH1KD tx = kills HT-1080 cells with IDH1 knockdown; HT-1080 IDH1 knockdown viability, ATP luminescence, 48 h; Potency, µM (top dose mostly 46.1 µM), usual class: cytotoxic; actives 2% (n = 360,000)
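% activity derives from luminescence (CellTiter-Glo), normalised to DMSO and no-cell wells. HT-1080-IDH1KD cells, 750/well, had 48 h compound exposure at 37 °C.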
DT40 TDP1 CPT = growth inhibition of DT40 Tdp1-/-;hTDP1 cells with camptothecin (screen for TDP1 inhibitors) | chicken DT40 Tdp1-/-;hTDP1 cells + 20 nM CPT, ATP luminescence, 48 h | Potency, µM (top dose mostly 46.2 µM), usual class: inhibitors | actives 12% (n = 420,000) | AID 686979; note: nearly all actives have a fitted effect of over 55% in size
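Chicken DT40 Tdp1-/- cells stably complemented with human TDP1 were seeded at 400 cells/well in medium containing 20 nM camptothecin, exposed to pin-transferred compounds, and grown at 37 °C for at least 48 hr. Viability was read as ATP luminescence.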
TDP1 cell noCPT = qHTS for Inhibitors of human tyrosyl-DNA phosphodiesterase 1 (TDP1): qHTS in cells in absence of CPT | DT40 Tdp1-/- hTDP1 cells, no CPT, ATP luminescence, 48 h | actives 15% (n = 420,000) | AID 686978, 2013 | Potency, µM (titrated, usually from 46.2 µM), most hits filed as inhibitors; note: nearly all actives have a fitted effect of over 55% in size
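Growth of hTDP1-complemented DT40 Tdp1-knockout cells is measured by ATP luminescence after at least 48 hr compound exposure at 37 °C, with DMSO substituting for the 20 nM CPT used in the parallel screen.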
A number is an active result; i = inactive; ? = inconclusive; nt = no result shown; ! = not active in a repeat; [ ] = another dose, or the depositor's remark. The list is not random: actives were taken first. Their share in the collection is about 19%. Unless noted, calls come from the whole dose curve; as a rule, active = well fitted curve in the direction sought with a large enough effect; inconclusive = small, poorly fitted or top-dose-only effect, or another doubt; inactive = no such curve, though single readings can be large; an effect the other way counts as inactive or inconclusive.

SMILES	uPA surface inh	HT1080-NT tox	IL-1B inflam inh	HT1080 IDH1KD tx	DT40 TDP1 CPT	TDP1 cell noCPT
COc1ccc(Cc2nc(-c3ccc(Cl)cc3)no2)cc1	i	i	i	i	i	i
Cc1sc2ncn(CC(=O)N3CCN(c4ccccn4)CC3)c(=O)c2c1S(=O)(=O)N1CCC(C)CC1	i	i	i	i	i	i
CCOc1ccc(NC(=O)c2oc3ccccc3c2NC(=O)Cc2ccc(F)cc2)cc1	nt	nt	nt	nt	i	?
COCC(=O)N1CCC(Oc2ccc(C(=O)N3CCSCC3)cc2)CC1	i	i	i	i	i	i
Cc1ccc(Sc2c(C)nn(C(=O)COc3ccc(F)cc3)c2C)cc1	nt	nt	nt	nt	i	i
Cc1ccc(N2CCn3c2nc2c3c(=O)n(CCCc3ccccc3)c(=O)n2C)cc1	nt	nt	nt	nt	i	i
COc1ccccc1NC(=O)CN1CCCCCC1	i	i	i	i	i	i
CC1(C)[C@@H]2CC[C@@]1(C)C(=O)C2	nt	nt	nt	nt	8.41µM!	3.35µM!
O=c1cnn(Cc2ccc(Cl)c(Cl)c2)c2ccccc12	i	i	i	i	21µM	15µM
COc1cc(OC)c(C2=NOC(C(=O)NCc3cccs3)C2)cc1Cl (stereo not given)	i	4.1µM	i	4.6µM	2.3µM	2.3µM
O=C(/C=C/Sc1ccccc1)c1ccccc1	?	2.8µM	-104	5.6µM	5.8µM	5.2µM
Brc1ccc(-c2csc(N3CCc4ccccc4C3)n2)cc1	i	i	i	i	i	i
O=C(CSc1ccccn1)c1ccc2c(c1)OCO2	nt	i	i	i	i	i
O=C(CN1C(=O)NC2(CCCc3ccccc32)C1=O)NCc1ccc(Cl)cc1Cl (stereo not given)	i	i	i	i	?	?
COC(=O)C[C@@H]1C=C[C@H](NC(=O)Nc2cc(F)ccc2F)[C@@H](CO)O1	nt	i	i	i	i	i
COc1ccc(N2CCC(CNC(=S)Nc3cccc(C)c3)C2)cc1 (stereo not given)	i	i	-77	i	?	?
Cc1nc2c(OCc3ccc(F)c(F)c3)cccn2c1N(C)C(=O)CCC1CCCC1	nt	?	i	18µM	?	16µM
OC(c1cccc(Cl)c1)c1nc(-c2cnc3ccccc3c2)cs1 (stereo not given)	nt	?	i	?	26µM	13µM
C/C(=N/NC(=O)COc1cc(C)ccc1C(C)C)C(=O)O	i	?	i	6.5µM	i	i
N#Cc1ccc2[nH]cc(C3c4cc(F)ccc4C=C(c4ccsc4)N3c3ccc(C#CCCO)cc3)c2c1 (stereo not given)	nt	?	?	14.6µM	?	18.4µM
CC1CCN(C(=O)COC(=O)c2cc3ccccc3oc2=O)CC1	i	i	i	i	i	i
COC(=O)CSc1ncc2c(n1)-c1ccccc1N(Cc1ccc(Cl)cc1)S2(=O)=O	nt	nt	nt	nt	i	i
CNC(=O)c1nnsc1S(=O)(=O)c1ccc(Cl)cc1	i	?	-98	2.9µM	0.73µM	1.5µM
Cc1cc(N(C)Cc2ccccc2)nc(-c2ccccc2)n1	i	i	i	?	?	26µM
Cc1cccc(Cn2c(CN3CCC(C(=O)NCCc4ccccc4)CC3)cc3ccccc32)c1	nt	nt	nt	nt	?	18.4µM
SMILES	uPA surface inh	HT1080-NT tox	IL-1B inflam inh	HT1080 IDH1KD tx	DT40 TDP1 CPT	TDP1 cell noCPT
CCc1ccccc1-n1c2c(cc(-c3nc(-c4ccc(Cl)cc4)cs3)c1=O)C(=O)CC(C)(C)C2	nt	nt	nt	nt	i	i
CC(C)C[C@@H](CN1CCC[C@@H]1CN1C(=S)NC[C@@H]1Cc1ccc(O)cc1)N1C[C@H](Cc2ccc(O)cc2)N(CC2CCCCCC2)C1=S	nt	?	-82	18µM	18µM	16µM
O=C(NCc1cccnc1)c1cc(C2CCCCN2C(=O)c2ccc(Cl)cc2)on1 (stereo not given)	nt	i	i	i	i	i
CCN(CC)S(=O)(=O)c1cccc(C(=O)Oc2cccc(NC(=O)c3cccs3)c2)c1	i	i	i	i	?	?
COc1ccc(/C=C2\CC/C(=C\c3ccc(OC)c(OC)c3)C2=O)cc1OC	i	?	i	?	16µM	21µM
O=C(CC(c1ccccc1)c1ccccc1O)NCc1ccccc1Cl (stereo not given)	i	i	?	i	23µM	16µM
CN(C)C(=O)c1ccc(-c2cc(N(C)Cc3ccco3)ncn2)cc1	nt	nt	nt	nt	i	i
O=Cc1cn(-c2ccccc2)nc1-c1ccccc1	i	i	i	i	?	?
CC1CN(C(=S)Nc2cccc([N+](=O)[O-])c2)CC(C)O1 (stereo not given)	i	i	i	i	i	i
CC(=O)c1cccc(-c2ccnc3c2CC(C(=O)NCc2ccncc2)O3)c1 (stereo not given)	nt	i	i	i	?	?
O=C1CCCN1CCCNCCCn1cnc2c(OCc3ccccc3)ncnc21	i	i	i	i	?	i
CCOC(=O)c1cc2c(=O)n3ccccc3nc2n(CCOC)c1=NC(=O)c1c(-c2c(F)cccc2Cl)noc1C	i	?	-55	?	?	18µM!
COc1cccc(/C=N/NC(=S)NC2CC3CCC2C3)c1OC (stereo not given)	i	i	i	i	?	21µM
Cc1c(Cl)cccc1NC(=O)CSc1ccc(-c2ccccn2)nn1	nt	nt	nt	nt	?	23µM
Cc1cc(=O)oc2c(C)c(OCC(=O)NC3CC(C)(C)NC(C)(C)C3)ccc12	i	i	i	i	i	i
CCOC(=O)c1cc(C#N)c(N2CCN(C(=O)c3cccc(C(F)(F)F)c3)CC2)nc1C(F)(F)F	i	i	?	?	?	14.6µM
COc1ccccc1NS(=O)(=O)c1cc(NC(=O)c2cc(F)c(F)c(F)c2F)ccc1N1CCOCC1	i	i	i	i	?	16µM
O=C(CSc1ccccc1)Nc1ccc2c(c1)OCO2	i	i	i	i	i	i
CCc1ccc(NC(=O)CCn2nc(-c3ccccc3OC)c3c(C)cc(C)nc32)cc1	nt	nt	nt	nt	?	21µM
CC(=O)Nc1ccc(-c2csc(N/N=C(/C)c3ccccc3)n2)cc1	i	i	-70.4	i	20.6µM	9.2µM
CC(C)(C)NC(=O)CN1C(=O)/C(=C/c2ccccc2)SC1=S	i	i	i	i	i	i
Cc1c(C(=O)NCc2ccco2)sc(=O)n1Cc1ccc(S(C)(=O)=O)cc1	nt	i	?	i	?	?
O=C(N/N=C/c1cccc(F)c1)c1ccc(Cl)cc1	i	i	i	i	i	i
COc1ccc(C=NN=C2c3ccccc3-c3ccccc32)cc1O	i	i	i	?	?	?
CC(C)(C)NC(=O)c1cccc(NC(=O)c2ccc(NC(=O)c3ccco3)cc2)c1	i	nt	-70	nt	13µM	?
COc1ccc(CCN(C)C(=O)c2cnn(-c3nccc(-c4ccc(C)o4)n3)c2C)cc1OC	nt	nt	nt	nt	i[9.04 µM]	i
